These results are taken from PubChem BioAssay (NCATS).

Results filed as inconclusive are left out. Entries that show only a call come without a potency. The source made the active and inactive calls. Calls come from the whole dose curve; as a rule, active = well fitted cell-killing curve with a large enough effect; inconclusive = small, poorly fitted or top-dose-only effect; inactive = no such curve, though single readings can be large or run the other way.
Potency is the fitted concentration of half-maximal effect.

The assay can be described thus: qHTS of pediatric cancer cell lines to identify multiple opportunities for drug repurposing: Primary screen for Rh41 cells (AID 1347108). Note: nearly all actives have a fitted effect of over 70% in size. Conditions: Rh41 rhabdomyosarcoma viability, CellTiter-Glo luminescence, 48 h; series mostly up to 46 µM. A digest of the protocol: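 Following a 5-hour attachment period, cells at 500-1,000/well received compounds and were cultured for 48 hours. CellTiter-Glo was added and luminescence read to estimate viable, metabolically active cells.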
On to `CCN(CC)CC#CCOC(=O)C(O)(c1ccccc1)C1CCCCC1` (configuration not stated), for which the Potency result is “inactive”.
The same measure for `CCC(C)(C)c1ccc(CC(C)CN2C[C@@H](C)O[C@@H](C)C2)cc1` (some centres not stated): “inactive”; for `Clc1ccccc1CN1CCc2sccc2C1`: “inactive”.
The same measure for `Cc1onc(-c2ccccc2Cl)c1C(=O)N[C@@H]1C(=O)N2[C@@H]1SC(C)(C)[C@@H]2C(=O)O`: “inactive”; for `CC(C)OC(=O)OCOP(=O)(CO[C@H](C)Cn1cnc2c(N)ncnc21)OCOC(=O)OC(C)C`: “inactive”; for `N[C@@H](Cc1ccc(O)c(O)c1)C(=O)O`: “inactive”.
The same measure for `CCCCS(=N)(=O)CCC(N)C(=O)O` (configuration not stated): “inactive”; for `CNS(=O)(=O)Cc1ccc2[nH]cc(CCN(C)C)c2c1`: “inactive”.
In the case of `CC(=O)[C@H]1CC[C@H]2[C@@H]3CC=C4C[C@@H](O)CC[C@]4(C)[C@H]3CC[C@]12C`, the Potency result is “inactive”.
With `CC(C)(C)NC(=O)[C@H]1CC[C@H]2[C@@H]3CC[C@H]4NC(=O)C=C[C@]4(C)[C@H]3CC[C@]12C`, the Potency entry is “inactive”.
On to `CN(C)CCc1c[nH]c2ccc(C[C@H]3COC(=O)N3)cc12`, for which the Potency entry was “inactive”.
The same measure for `O=P(O)(O)C(O)(Cc1cccnc1)P(=O)(O)O`: “inactive”; for `Cc1ccnc2c1NC(=O)c1cccnc1N2C1CC1`: “inactive”.
With `NC1(c2ccc(-c3nc4ccn5c(=O)[nH]nc5c4cc3-c3ccccc3)cc2)CCC1` the figure was 11.8 µM (active); with `CC1=NN(c2ccccc2)C(=O)C1`, “inactive”.
As to `OC(Cn1cncn1)(Cn1cncn1)c1ccc(F)cc1F`, the Potency result is “inactive”.
The same measure for `CN1CCN(c2c(F)cc3c(=O)c(C(=O)O)cn(CCF)c3c2F)CC1`: “inactive”; for `CC1=C(C(=O)O)N2C(=O)[C@@H](NC(=O)C(N)c3ccccc3)[C@H]2SC1` (some centres not stated): “inactive”.
The same measure for `NC(=O)N1c2ccccc2CC(=O)c2ccccc21`: “inactive”; for `O=C(N[C@H](CO)[C@H](O)c1ccc([N+](=O)[O-])cc1)C(Cl)Cl`: “inactive”; for `CCn1cc(C(=O)O)c(=O)c2cc(F)c(N3CCNCC3)cc21`: “inactive”.
With `O=C(O)c1cccnc1` the entry was “inactive”.
In the case of `C[C@@H]1CN(c2c(F)c(N)c3c(=O)c(C(=O)O)cn(C4CC4)c3c2F)C[C@H](C)N1`, the Potency result was “inactive”.
The same measure for `Cc1cccc(Nc2ccncc2S(=O)(=O)NC(=O)NC(C)C)c1`: “inactive”; for `CN(Cc1cc(Br)cc(Br)c1N)C1CCCCC1`: “inactive”; for `NCCCC(O)(P(=O)(O)O)P(=O)(O)O`: “inactive”.
The same measure for `COc1cc(NS(=O)(=O)c2ccc(N)cc2)nc(OC)n1`: “inactive”.
With `O=S(=O)(c1cccc2cnccc12)N1CCCNCC1` the entry was “inactive”; with `CC(C)OC(=O)C(C(=O)OC(C)C)=C1SC=CS1`, “inactive”; with `O=C(O)c1cn(C2CC2)c2cc(N3CCNCC3)c(F)cc2c1=O`, “inactive”.
As to `CO[C@@H]1[C@@H](OC(N)=O)[C@@H](O)[C@H](Oc2ccc3c(O)c(NC(=O)c4ccc(O)c(CC=C(C)C)c4)c(=O)oc3c2C)OC1(C)C`, the Potency result was “inactive”.
With `O=C(O)CCn1c2c(c3ccccc31)C[C@H](NS(=O)(=O)c1ccc(F)cc1)CC2` the entry was “inactive”.
